Shown are actives, neighbours in structure and some others; about 6.7% of the full set was active somewhere.
Pf Dd2 inh: P. falciparum Dd2 growth inhibitors, primary screen, SYBR Green fluorescence, single dose replicates; activity change, % at 10 µM; AID 1159554, 2015; 72 h; stronger effect = lower value; 94,000 tested, 2.3% active; in the data active = activity change below about -80%; inconclusive = no clear call, values can overlap the other calls
C diff HTS: C. difficile growth inhibitors, primary screen, HTS; Clostridium difficile clinical isolate growth, OD600, 24 h; stronger effect = lower value; growth activity, negative = inhibition, % at 16 µg/mL (by protocol); 86,000 tested, 0.25% active;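 active = mean growth activity at or below -80% and every replicate also at or below -80%; inconclusive = mean at or below -80% but some replicate above -80%; inactive = mean growth activity above -80%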;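 note: 0% = DMSO wells and -100% = levofloxacin 16 µg/mL wells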
T cruzi growth-1: T. cruzi intracellular proliferation inhibitors, primary screen, cell-based, beta-gal Tulahuen parasites, NIH3T3 host, luminescence; T. cruzi beta-gal in NIH3T3, GalScreen luminescence, 90 h; AID 624255, 2012; 77,000 tested, 5.9% active; inhibition, % at 8.34 µM;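 active = mean inhibition above about 93%, with at least 55% of replicates each passing it, limit read from the data, passing the limit was not always enough; inconclusive = only one of those two conditions holds; inactive = neither condition holds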
T cruzi growth-2: T. cruzi intracellular proliferation inhibitors, confirmation, cell-based, NIH3T3 host, beta-gal parasite, luminescence, cherry-pick; shares compounds with T cruzi growth-1; T. cruzi beta-gal in NIH3T3, GalScreen luminescence, 90 h; inhibition, % at 8.35 µM; 5,600 tested, 72% active; AID 651739, 2012;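 active = mean replicate inhibition above about 95% and at least 55% of replicates individually reaching it, limit read from the data; inconclusive = only one of the two criteria is met; inactive = neither criterion is met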
T cruzi growth-3: inhibitors of intracellular T. cruzi replication, confirmation, NIH3T3 host cells, beta-gal parasites, cherry-pick, set 2; AID 651740, 2012; shares compounds with T cruzi growth-1; inhibition, % at 2.09 µM; T. cruzi beta-gal in NIH3T3, GalScreen luminescence, 90 h; 5,600 tested, 21% active;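 active = mean inhibition above about 95%, with at least 55% of replicates also reaching it, limit read from the data; inconclusive = meets just one of the two conditions; inactive = meets neither condition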;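 note: plate controls were neutral control median for no effect and positive control median for full effect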
3T3 cytotox: cytotoxicity in mouse NIH/3T3 fibroblasts, confirmation, cytotoxicity control for T. cruzi proliferation inhibitor project, cell-based, cherry-pick, single point; 5,600 tested, 14% active; cytotoxicity (signal decrease), % at 8.35 µM; shares compounds with T cruzi growth-1; NIH/3T3 viability, CellTiter-Glo ATP luminescence, 90 h;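 active = mean signal decrease across replicates above about 35% based on untreated-well scatter, with enough replicates individually passing, limit read from the data; inconclusive = no rule stated though some were filed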;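 note: 0% = median of neutral control wells and 100% = median of positive control wells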
NIH3T3 tox 2: NIH/3T3 fibroblast cytotoxicity, confirmation, cytotoxicity control, cell-based, cherry-pick, single point, set 2. NIH/3T3 viability, CellTiter-Glo ATP luminescence, 90 h. shares compounds with T cruzi growth-1. 5,600 tested, 56% active. inhibition, % at 24.9 µM;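 active = mean loss of cell viability signal at or above a set limit, and enough replicates individually reaching it; inconclusive = meets only the mean limit or only the replicate share; inactive = meets neither condition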;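 note: 0% = median of neutral control wells and 100% = median of positive control wells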
* marks the source's active call; other numbers are inactive results; ? = inconclusive; / = no result shown; + = active, no number.

SMILES	Pf Dd2 inh	C diff HTS	T cruzi growth-1	T cruzi growth-2	T cruzi growth-3	3T3 cytotox	NIH3T3 tox 2
C[C@@H]1CN([C@H](C)CO)S(=O)(=O)c2ccc(C3=CCCC3)cc2O[C@@H]1CN(C)C(=O)C1CCCCC1	-51	-3	115*	102*	80	?	25
C[C@@H]1CN([C@@H](C)CO)C(=O)c2cc(C#Cc3cccc(F)c3)cnc2O[C@H]1CN(C)C(=O)c1ccccc1F	-77	2	110*	109*	47	21	25
O=C(C[C@@H]1C[C@@H]2c3cc(NS(=O)(=O)c4ccc(F)cc4)ccc3O[C@@H]2[C@H](CO)O1)NC1CCCC1	-13	/	-34	/	/	/	/
C[C@@H]1CN([C@H](C)CO)C(=O)c2cccc(NC(=O)c3cnccn3)c2O[C@H]1CN(C)Cc1ccccc1	-36	0	34	/	/	/	/
N#Cc1ccc(-c2ccc([C@@H]3[C@@H]4CN(Cc5cocn5)C[C@H]3N4)cc2)cc1	?	11	/	/	/	/	/
CCCC#Cc1ccc([C@H]2[C@@H](CO)N3CCCCN(C(=O)NC4CCCC4)C[C@H]23)cc1	-79	1	?	106*	81	44*	103*
O=S(=O)(c1ccccc1)N1C[C@@H]2[C@H](c3ccccc31)[C@H](CO)N2Cc1ccc2c(c1)OCO2	-32	1	111*	105*	61	24	13
CN(C)C(=O)c1ccc(-c2ccc([C@H]3[C@H](CO)N4CCCCN(C(=O)C5CCC5)C[C@@H]34)cc2)cc1	-27	-9	100*	95*	90	7	42*
N#Cc1cccc(-c2ccc3c(c2)[C@@H]2[C@@H](CCN2C(=O)c2ccc4c(c2)OCO4)[C@H](CO)N3)c1	-17	-3	?	97*	73	30	48*
COc1ccc2c3c(n(C)c2c1)[C@H](CO)N(C(=O)C1CCCC1)CC31CN(C(=O)Nc2cccc(F)c2)C1	-57	5	/	/	/	/	/
N#C[C@@H]1[C@@H](c2ccc(C#CC3CCCC3)cc2)[C@@H](CO)N1C(=O)c1cccc(F)c1	-39	2	/	/	/	/	/
C[C@@H]1CCCCO[C@@H](CN(C)Cc2ccc(Cl)c(Cl)c2)[C@@H](C)CN([C@@H](C)CO)C(=O)c2cc(NS(=O)(=O)c3cccs3)ccc2O1	-42	10	?	97*	71	-56	51*
C[C@H]1CN([C@@H](C)CO)C(=O)c2cc(-c3ccc(C#N)cc3)cnc2O[C@H]1CN(C)Cc1ccccn1	24	1	19	/	/	/	/
CN(C)C(=O)C[C@H]1C[C@@H]2c3cc(NC(=O)Nc4ccccc4F)ccc3O[C@@H]2[C@H](CO)O1	14	0	29	/	/	/	/
C[C@@H]1CCCCO[C@H](CN(C)C(=O)Nc2cccc3ccccc23)[C@H](C)CN([C@H](C)CO)C(=O)c2cc(NS(=O)(=O)c3ccc(F)cc3)ccc2O1	-84*	2	105*	106*	73	9	5
CO[C@@H]1CN(C)C(=O)c2cc(NC(C)=O)ccc2OC[C@H](C)N(Cc2ccncc2)C[C@@H]1C	-31	/	2	/	/	/	/
CO[C@@H](CN(C)S(=O)(=O)c1ccc(C)cc1)[C@H](C)CN(Cc1ccccc1Cl)[C@@H](C)CO	-27	/	65	/	/	/	/
COc1ccc2c3c([nH]c2c1)[C@@H](CO)N(Cc1ccccc1OC)CC31CCN(C(C)=O)CC1	52	/	/	/	/	/	/
O=C(Cc1ccncc1)NCC[C@H]1CC[C@@H](NC(=O)C2CC2)[C@@H](CO)O1	-3	-1	/	/	/	/	/
C[C@@H]1CCCCO[C@@H](CN(C)CC2CC2)[C@H](C)CN([C@H](C)CO)C(=O)c2cc(NC(=O)Nc3ccc(C(F)(F)F)cc3)ccc2O1	-69	-9	53	/	/	/	/
COc1ccccc1NC(=O)N1CC[C@@H]2[C@H]1c1cc(-c3ccccc3)ccc1N(C)[C@H]2CO	-2	28	75	/	/	/	/
CN1[C@@H]2c3ccc(-c4ccccc4)c(=O)n3C[C@H]1[C@H](CO)[C@H]2C(=O)NCC1CCCCC1	/	-1	70	/	/	/	/
C[C@H](NC(=O)C[C@H]1CC[C@H]2[C@@H](COC[C@@H](O)CN2Cc2ccc(C(F)(F)F)cc2)O1)c1ccccc1	18	-7	73	/	/	/	/
CC(C)CC#Cc1ccc([C@@H]2[C@H](CO)N3C(=O)CN(C(=O)c4ccccn4)C[C@@H]23)cc1	-11	-10	/	/	/	/	/
Cc1ccc(S(=O)(=O)N(C)C[C@H]2Oc3ccc(NC(=O)Cc4ccccc4)cc3CC(=O)N([C@H](C)CO)C[C@@H]2C)cc1	-45	-8	59	/	/	/	/
SMILES	Pf Dd2 inh	C diff HTS	T cruzi growth-1	T cruzi growth-2	T cruzi growth-3	3T3 cytotox	NIH3T3 tox 2
C[C@H]1CN([C@@H](C)CO)C(=O)c2cc(C#CC3CCCCC3)cnc2O[C@H]1CN(C)S(=O)(=O)c1cccc(F)c1	-12	7	/	/	/	/	/
C/C=C/c1ccc([C@H]2[C@H](CO)N(C(C)=O)[C@H]2CNC(=O)CC2CC2)cc1	-14	0	66	/	/	/	/
CC(C)NC(=O)N1CC[C@@H]2[C@H]1c1cc(-c3ccc(F)cc3)ccc1N(C)[C@@H]2CO	-10	22	108*	111*	85	-1	9
CO[C@@H]1CN(C)C(=O)c2cc(NC(=O)NC3CCCCC3)ccc2OC[C@H](C)N(C)C[C@H]1C	27	1	-5	/	/	/	/
COc1ccc(S(=O)(=O)N(C)C[C@@H]2OCCCC[C@@H](C)Oc3ccc(NS(=O)(=O)c4cn(C)cn4)cc3C(=O)N([C@@H](C)CO)C[C@H]2C)cc1	-37	/	2	/	/	/	/
CCCC#Cc1ccc2c(c1)O[C@@H](CN(C)C(=O)C1CC1)[C@@H](C)CN([C@H](C)CO)S2(=O)=O	-30	-1	63	/	/	/	/
CN1CCN(C(=O)C[C@@H]2C=C[C@@H](NC(=O)c3ccc4c(c3)OCO4)[C@@H](CO)O2)CC1	5	4	15	/	/	/	/
Cc1ccccc1S(=O)(=O)N1CC[C@@H]2[C@@H](CO)N(C)c3ccc(-c4cccc(C#N)c4)cc3[C@@H]21	6	-5	100*	99*	64	14	61*
C[C@H](CO)N1C[C@H](C)[C@H](CN(C)Cc2ccc(-c3ccccc3)cc2)Oc2c(NC(=O)c3nc4ccccc4s3)cccc2C1=O	-47	4	64	/	/	/	/
